This is one part of a sample in which hits are shown more often than they occur.
Pf Dd2 inh: Plasmodium falciparum Dd2 growth inhibition. hit rate 4.3% among 120,000. P. falciparum Dd2 growth, SYBR Green, 72 h. Potency, µM (doses to about 28.9 µM), for inactives: top-dose activity, negative = inhibition, actives largely listed as inhibitors. AID 1347417; active = well fitted inhibition curve with a large enough effect;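 note: plate controls were DMSO vehicle for no effect and reference drug for full effect; nearly all actives have a fitted effect of over 65% in size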
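Readout: SYBR Green fluorescence, 485 nm excitation, 535 nm emission, after ~16 h lysis at 37C. Before that, Dd2-infected red cells (2.5% hematocrit) grew 72 h with compound, 29 uM top final concentration.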
Numbers without * were called inactive; i = inactive; [ ] = another dose, or the depositor's remark. Potency is the fitted concentration of half-maximal effect.

SMILES	Pf Dd2 inh
Cc1cc(N2CCC(NCc3nc[nH]c3C)CC2)nc(-c2ccccc2O)n1	10µM*
O=C(NC(C(=O)N1CCCC1)C1CCN(C(=O)c2ccc3c(c2)OCO3)CC1)c1ccc(F)cc1 (stereo not given)	i
O=C1N[C@H](CC(=O)N2CCN(c3ccccn3)CC2)C(=O)Nc2ccccc21	-2%
COc1cc(/C=C(\C#N)c2nc3ccccc3[nH]2)ccc1OCc1ccc(F)cc1	1µM*
O=C1CCCN1CCCN1C(=O)[C@@H]2C[C@@H](O)CN2C2(CN(Cc3ccoc3)C2)C1=O	9%[44.1 µM]
O=C1NC2(CCCN(C(=O)c3ccc(F)cc3)C2)COc2ccccc21 (stereo not given)	i
CN(C1CCCCC1)S(=O)(=O)c1ccc2c(c1)c(=O)c(C(=O)N1CCN(c3ccccc3F)CC1)cn2C	0.89µM*
CN1C[C@@H](NC(=O)c2ccc(F)cc2)C[C@H]1c1nc(-c2ccccc2)no1	11µM*
CCn1ncc(N2CCCC(CC(=O)Nc3ccc(F)c(F)c3)C2)cc1=O (stereo not given)	-3%
COc1ccccc1CN1CCc2nc(C(=O)Nc3cccc(C(F)(F)F)c3)oc2CC1	-7%
COc1ccc(CC(=O)N2CC[C@H]3CC(=O)N(C4CC4)CC[C@H]3C2)cc1	i
CC(C)C(=O)N1CCCN(S(=O)(=O)c2ccccc2)CCC(=O)NCC1	-14%
COCCNC(=O)Cn1cccc1-c1nc(-c2ccc(OC)c(F)c2)no1	-3%
Cc1ccc(C)c2sc(N3CCN(C(=O)c4ccco4)CC3)nc12	9%
CS(=O)(=O)c1ccc(CN2CC[C@H](c3nc4ncccc4[nH]3)C2)cc1	-23%[44.1 µM]
O=C(CCC1CCCN(Cc2cccnc2)C1)Nc1ccccc1F (stereo not given)	-22%
CCc1n[nH]c(CC2CCN(C(=O)c3ccnn3CC)CC2)n1	-24%
COc1ccccc1C(=O)Nc1nc2n(n1)C(c1ccc(F)cc1)C=C(c1ccc(Cl)cc1)N2 (stereo not given)	4.5µM*
Cc1ccc(CCNC(=O)c2cc3c(N4CCCC4)nc(C)cn3n2)cc1	-12%
O=C(OCc1ccccc1)N1CCC2(CC1)C(=O)NN=C2c1cccnc1	i
O=C(Nc1ccccc1)O[C@@H]1CO[C@H]2[C@@H]1OC[C@@H]2n1nnnc1SCc1ccco1	i
COCCO[C@H]1C(=O)N(C2CCN(C(=O)c3ocnc3C)CC2)[C@H]1c1ccncc1	-7%
COCC1CN(C(C)=O)CC12CCN(Cc1ccccc1C(F)(F)F)CC2 (stereo not given)	-24%
CC(C)COc1ccc(C2=NC(c3ccncc3)=Nc3ccc(F)cc3N2)cc1	-2%
Cc1ccc(-c2nnc(Nc3ccccc3O)c3ccccc23)cc1	-24%
SMILES	Pf Dd2 inh
c1ccc2sc([C@H]3CCN(Cc4ccc5c(c4)OCO5)C3)nc2c1	i
CN1C[C@H](O)C[C@H]1c1nnc2n1CCN(C(=O)CCCc1ccccc1)CC2	-4%
CSCC(=O)N1C[C@@H](NC(=O)Nc2cccc(SC)c2)C[C@H]1C(=O)N[C@@H](CCS(C)(=O)=O)C(N)=O	-3%
O=C(C1CCCC1)N1CCc2nc(-c3ccc(Cl)cc3)nc(-c3ccccc3)c2C1	i
CCOc1ccc(CN2CCc3nc(N4CCN(c5ncccn5)CC4)ncc3C2)cc1OC	7.9µM*
COCC1CCCCN1C(=O)c1ccc2oc(CCc3ccccc3)nc2c1 (stereo not given)	-11%
COc1ccc(Cn2c(=O)c3ccnn3c3ccc(C(=O)NCc4cccnc4)cc32)cc1	-35%
Cc1ccc(CNC(=O)CC2CCCN(c3cn[nH]c(=O)c3)C2)cc1 (stereo not given)	0%
COCCNC(=O)c1cc(-c2ccc(OC)cc2)nc2onc(C3CCNC3)c12 (stereo not given)	-23%
COc1cccc(CC(=O)N2CCC[C@H]2C(=O)N2CCCCCCNC(=O)CC2)c1	12%
Cn1c(=O)c2c(ncn2CC(=O)N2CCC(CCOc3ccc(F)cc3)C2)n(C)c1=O (stereo not given)	-7%
CS(=O)(=O)c1ccc(CN2CCOC[C@H]2c2ncc(-c3ccc(Cl)cc3)[nH]2)cc1	11µM*
COc1ccc(-c2nc3ccccc3n2Cc2ccc(Cl)cc2)cc1	-10%
CCN(CC)C(=O)C(C)[C@@H]1CC[C@@]2(C)Cc3sc(NC(=O)C4CC4)nc3[C@@H](C)[C@@H]2[C@H]1O (stereo not given in full)	32%
CC(=O)Nc1ccc(C(=O)NC2CCN(c3cc(-c4ccccc4)[nH]n3)C2)cc1 (stereo not given)	i
COCc1noc([C@@H]2CC(F)(F)CN2C(=O)c2coc(C)n2)n1	19%
O=C(CC(F)(F)F)N1CCC(N2C(=O)C3(CCCC3)C2c2ccccc2)CC1 (stereo not given)	6.3µM*
Cn1cnnc1CC1CCN(C(=O)NC2CCCCC2)C1 (stereo not given)	i
CCCOc1cccc(C2c3c(oc4ccc(F)cc4c3=O)C(=O)N2CCCN2CCOCC2)c1 (stereo not given)	6.3µM*
COc1ccc(CCNc2ncnc3c2CN(c2ccccc2F)C(=O)CN3C)cc1	i
